Bioassay records from PubChem.
EPAC1 agonist – activates human EPAC1 exchange factor. EPAC1 agonist qHTS, biochemical assay; response scale: 100% = response to 6.5 mM cAMP. Potency, µM (series often up to 154 µM), for the others: at the highest dose activation, usual class: activators. 360,000 tested, 0.073% active; further: potency means the concentration at half of the fitted maximal effect; nearly all actives have a fitted effect of over 60% in size
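Multi-concentration qHTS readout: loss of Rap1B-bound BODIPY-GDP fluorescence driven by 100 nM EPAC1 with excess GDP (50 uM), monitored kinetically at room temperature; agonist response expressed relative to 6.5 mM cAMP.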
EPAC2 antag – antagonists of human EPAC2; AID 720708; EPAC2 GEF exchange of Rap1B-BODIPY-GDP, fluorescence; 360,000 tested, 0.18% active; Q8WZA2; Potency, µM (doses to about 114 µM), inactives show top-dose activity, negative = inhibition, actives largely listed as inhibitors; further: potency means the concentration at half of the fitted maximal effect; on the % scale 0 is the no-effect control and ±100 the full control effect; nearly all actives have a fitted effect of over 45% in size
USP1 inh – blocks the human USP1/UAF1 deubiquitinase complex. O94782. Potency, µM (titrated, usually from 57.1 µM), inactives show at the top dose activity change, negative = inhibition, usual class: inhibitors. AID 743255. recombinant USP1/UAF1, Ub-Rhodamine cleavage fluorescence. 390,000 tested, 0.23% active; further: potency means the concentration at half of the fitted maximal effect; on the % scale 0 is the no-effect control and ±100 the full control effect; nearly all actives have a fitted effect of over 60% in size
Target sequence (O94782 whole entry, looked up): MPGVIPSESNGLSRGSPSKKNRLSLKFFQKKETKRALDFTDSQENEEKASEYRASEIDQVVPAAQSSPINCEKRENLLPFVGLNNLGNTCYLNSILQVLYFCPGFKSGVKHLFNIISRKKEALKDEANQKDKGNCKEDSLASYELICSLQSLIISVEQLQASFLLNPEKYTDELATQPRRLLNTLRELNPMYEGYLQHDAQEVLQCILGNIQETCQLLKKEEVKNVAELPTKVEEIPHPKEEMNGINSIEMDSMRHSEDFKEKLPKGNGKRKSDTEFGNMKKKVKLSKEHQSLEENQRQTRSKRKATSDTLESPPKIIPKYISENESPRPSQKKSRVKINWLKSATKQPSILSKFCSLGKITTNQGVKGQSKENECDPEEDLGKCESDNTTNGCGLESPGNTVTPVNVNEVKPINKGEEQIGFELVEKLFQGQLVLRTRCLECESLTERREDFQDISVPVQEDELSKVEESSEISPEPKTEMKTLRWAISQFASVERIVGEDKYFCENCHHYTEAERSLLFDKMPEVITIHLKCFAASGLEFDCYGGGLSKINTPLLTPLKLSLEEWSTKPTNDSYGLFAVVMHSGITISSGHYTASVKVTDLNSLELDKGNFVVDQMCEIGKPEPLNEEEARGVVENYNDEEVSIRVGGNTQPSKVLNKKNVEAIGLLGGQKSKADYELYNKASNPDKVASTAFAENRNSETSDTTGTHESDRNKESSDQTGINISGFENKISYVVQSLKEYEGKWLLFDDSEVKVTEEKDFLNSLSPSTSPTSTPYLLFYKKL
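USP1/UAF1 complex at 1 nM was preincubated with compound for 15 min at room temperature, then Ub-Rho substrate (150nM final) was added. Fluorescence (480/540 nm) was read kinetically, 6 reads every 60 seconds.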
EPAC2 ag – EPAC2 (human) agonism | Q8WZA2 | EPAC2 activation, biochemical qHTS; response scale: 100% = 6.5 mM cAMP response | Potency, µM (highest dose often 154 µM), for inactives: top-dose activation, hits mostly activators | 360,000 tested, 0.079% active; further: potency means the concentration at half of the fitted maximal effect; nearly all actives have a fitted effect of over 50% in size
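qHTS, titration series. 100 nM EPAC2 / 250 nM Rap1B-BODIPY-GDP / 50 uM GDP; RT; ex 480/em 540 nm, 5-min reads to 30 min. Norm. to 6.5 mM cAMP = activation.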
Coupling enz – coupling enzyme interference in Giardia aldolase counter-screen; 290,000 tested, 0.67% active; AID 2472; coupling enzyme system counterscreen, AmpLite Red fluorescence; activity change, negative = inhibition, % at 58.2 µM, hits read low; in the data active means activity change below about -30%; further: on the % scale 0 is the no-effect control and ±100 the full control effect
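Final compound at 57.5 uM, incubated 10 min at RT with coupling enzyme reagent (glyceraldehyde-3-phosphate), then 20 min with substrate and AmpLite Red detection. Fluorescence read at 525/598 nm; tests interference with the coupling assay, not aldolase inhibition.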
EPAC1 antag – antagonists of human EPAC1; Potency, µM (top dose mostly 115 µM), for the others: at the highest dose activity change, negative = inhibition, most hits filed as inhibitors; 360,000 tested, 0.14% active; EPAC1 GEF assay, Rap1b-BODIPY-GDP exchange fluorescence;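 further: potency means the concentration at half of the fitted maximal effect; plate controls were vehicle for no effect and positive control for full effect; nearly all actives have a fitted effect of over 50% in size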
An asterisk follows results filed as active; i = inactive; ? = inconclusive; . = no result shown. In the library only some 0.87% were active in any assay of this set; here they are far more common. Unless noted, the call rests on the fitted dose curve; in most records, active means well fitted curve in the direction sought with a large enough effect; inconclusive means small, poorly fitted or top-dose-only effect, or another doubt; inactive means no such curve, though single readings can be large; an effect the other way counts as inactive or inconclusive.

SMILES	EPAC1 agonist	EPAC2 antag	USP1 inh	EPAC2 ag	Coupling enz	EPAC1 antag
CC(C)N1C(=O)/C(=C/C=C/c2ccco2)C(=O)N(Cc2ccco2)C1=O	4.3%	-2.2%	-3.6%	9.1%	-3.7	?
CC(=O)[O][Hg][c]1ccccc1	.	.	.	.	-48.0*	.
C[C@@H]1O[C@@H](Oc2c(-c3ccc(O)c(O)c3)oc3cc(O)cc(O)c3c2=O)[C@H](O)[C@H](O)[C@H]1O	-9.2%	6.2%	-15.8%	2.4%	.	?
Cc1cc(-n2c(/C=C/c3ccc(Br)s3)nc3ccccc3c2=O)ccc1Br	.	.	-16.3%	.	.	.
Cn1cccc1/C=C1\C(=O)NC(=O)N(CCC2=CCCCC2)C1=O	3.1%	5.3%	-16.7%	-8.4%	2.9	-4.2%
O=P(Nc1cccc(F)c1)(Oc1ccccc1F)Oc1ccccc1F	14.2%	35.5µM*	-6.7%	22.6%	-1.6	?
COc1ccc(CN2C(=O)NC(=O)/C(=C/c3ccc([N+](=O)[O-])s3)C2=O)cc1	-6.9%	3.3%	35.5µM*	-10.1%	-3.6	39.8µM*
O=C(O)Cc1cccnc1C(=O)O	.	.	.	.	-67.9*	.
CC1=NCCc2c1[nH]c1cc(O)ccc21	112µM*	i	25.1µM*	100µM*	-3.9	70.6%
ClCCN(CCCl)c1ccc(C=Cc2ccncn2)cc1	17.6%	-13.7%	25.1µM*	15.7%	.	0.0%
O=C1NC(=O)N(Cc2ccc(F)cc2)C(=O)/C1=C\c1ccc([N+](=O)[O-])s1	-9.3%	0.2%	28.2µM*	-3.8%	-5.6	20µM*
COc1ccc(CN2C(=O)NC(=O)/C(=C\c3ccco3)C2=O)cc1	-6.5%	2.3%	?	4.4%	0.8	50.1µM*
COc1ccc2c3c([nH]c2c1)C(C)=NCC3	-9.6%	6.8%	-30.2%	2.0%	-3.1	4.2%
Cc1ccc(N2C(=O)NC(=O)/C(=C\c3cc(C)n(-c4sc5c(c4C#N)CCCC5)c3C)C2=O)cc1	8.4%	?	28.2µM*	-11.8%	0.9	17.8µM*
COc1cccc(NP(=O)(Oc2ccc(Cl)cc2)Oc2ccc(Cl)cc2)c1	2.9%	-6.7%	-21.7%	-0.6%	-1.9	-22.6%
CCN1C(=O)NC(=O)/C(=C/c2cc(C)n(-c3sc(C)c(C)c3C#N)c2C)C1=O	5.5%	8.6%	-11.6%	10.5%	-37.1*	-14.0%
CCOP(=S)(OCC)Oc1cc(C)nc(C(C)C)n1	12.1%	22.4µM*	-21.0%	-10.5%	.	-4.8%
CCCCn1c(NC(=O)c2ccco2)c(C(=O)OCC)c2nc3ccccc3nc21	6.9%	9.1%	25.1µM*	4.7%	-45.6*	?
C[C@H]1O[C@H](O[C@H]2[C@H](O)[C@@H](O)[C@@H](O)[C@H](O)[C@@H]2O)[C@@H](N)C[C@@H]1NC(=N)C(=O)O	.	.	.	.	-8.9	.
CCN(CC)c1ccc(N=Cc2c(O)n(-c3ccccc3)c(=O)[nH]c2=O)cc1	-17.7%	39.9%	?	-9.9%	-10.5	-9.3%
O=C(Cn1ncc2c3ccccc3n(Cc3cccc(Cl)c3)c2c1=O)N1CCC2(CC1)OCCO2	27.2%	8.1%	-19.2%	?	-2.0	1.3%
O=c1c(O)c(-c2ccc(O)c(O)c2)oc2c(O)c(O)cc(O)c12	.	.	.	.	-57.4*	.
CN1CCN(c2ncc(C=O)s2)CC1	-12.4%	-4.4%	-1.8%	-8.4%	-37.4*	-9.9%
CCOc1ccc(-n2c(O)c(C=Nc3ccc(N(CC)CC)cc3)c(=O)[nH]c2=O)cc1	-12.3%	108.5%	-27.0%	-192.3%	-2.7	9.0%
CN1CCN(c2ccc([N+](=O)[O-])c(NCC3CCCO3)c2)CC1 (stereo not given)	6.9%	-1.5%	-5.7%	5.2%	-30.8*	8.5%
SMILES	EPAC1 agonist	EPAC2 antag	USP1 inh	EPAC2 ag	Coupling enz	EPAC1 antag
CC1(C)S[C@@H]2[C@H](N)C(=O)N2C1C(=O)O (stereo not given in full)	.	.	.	.	2.6	.
CN(C)c1ccc(/C=C/c2cc[n+](C)c3ccccc23)cc1	-8.5%	?	-25.7%	-10.6%	-41.7*	-9.7%
CCn1c(O)c(C=Nc2ccc(N3CCOCC3)cc2)c(=O)n(CC)c1=S	6.8%	112.5%	17.8µM*	100µM*	-0.5	1.2%
CCN1C[C@@]2(COC)C3[C@@H](OC)[C@H]4C1[C@@]3(C1C[C@]3(O)C(OC)[C@H](O)[C@@]4(OC(C)=O)C1[C@H]3OC(=O)c1ccccc1)[C@H](OC)C[C@H]2O (stereo not given in full)	.	.	.	.	2.3	.
COC(=O)C1=C(c2ccc(Cl)c(C(F)(F)F)c2)C[C@@H]2CC[C@H]1N2C(=O)N1CCC(C)CC1	4.1%	-19.1%	10.9%	-8.8%	.	2.3%
O=C(O)COc1ccccc1	-18.9%	-14.7%	-23.0%	10.9%	.	4.2%
O=C1NC(=O)c2c1c1c3ccccc3[nH]c1c1[nH]c3ccccc3c21	.	.	.	.	1.8	.
Cn1cccc1/C=C1\C(=O)NC(=O)N(Cc2ccccc2Cl)C1=O	-6.5%	-4.0%	-9.8%	5.4%	5.1	79.4µM*
CCCCn1c(NS(=O)(=O)c2ccc(C)cc2)c(C(=O)OCC)c2nc3ccccc3nc21	112µM*	-9.2%	?	-8.3%	-18.8	?
c1cc[n+]2c(c1)-c1cccc[n+]1CC2	.	.	.	.	-35.4*	.
C[C@H]1CC[C@@H]2[C@@H](C)[C@H]3C(CC4C5CC=C6CC(O[C@@H]7O[C@H](CO)C(O[C@@H]8O[C@@H](C)[C@H](O)[C@@H](O)[C@H]8O)[C@H](O)[C@H]7O[C@@H]7O[C@@H](C)[C@H](O)[C@@H](O)[C@H]7O)CC[C@]6(C)C5CC[C@@]43C)N2C1 (stereo not given in full)	.	.	.	.	-0.3	.
CN1CCN(c2ccc([N+](=O)[O-])c(NCc3ccco3)c2)CC1	1.7%	-1.6%	-19.6%	-5.6%	-1.1	-1.2%
CCOP(=S)(OCC)Oc1ccc(Cl)cc1Cl	.	.	.	.	2.7	.
CNCCc1ccc(O)c(O)c1	-5.0%	-12.0%	-18.6%	-3.0%	.	-5.1%
COC(=O)c1nc(-c2ccc3c(n2)C(=O)C(N)=C(OC)C3=O)c(N)c(-c2ccc(OC)c(OC)c2O)c1C	8.8%	-16.3%	7.08µM*	-2.2%	-36.9*	-23.5%
COc1ccc(NS(=O)(=O)c2ccc(OCC(=O)N3CCN(C)CC3)cc2)cc1Cl	-5.8%	-2.5%	-6.9%	2.0%	.	-25.4%
C(=C/c1ccccc1)/CN1CCN(CCOC(c2ccccc2)c2ccccc2)CC1	.	.	.	.	4.9	.
CCOc1ccccc1-n1c(O)c(C=Nc2ccc(N(CC)CC)cc2)c(=O)[nH]c1=O	70.8µM*	32.2%	?	100µM*	-2.0	8.0%
Cc1ccc(/C=C2\C(=O)NC(=S)N(c3ccc(F)cc3)C2=O)o1	4.0%	19.7%	?	5.5%	-0.2	-22.9%
CCN(CC)c1ccc(N=Cc2c(O)n(-c3ccccc3C)c(=O)[nH]c2=O)cc1	100µM*	9.2%	?	89.1µM*	0.0	-0.7%
